Source: PubChem BioAssay (NCATS)
Records with an inconclusive call do not appear. A number with no mark means an inactive call. Calls come from the whole dose curve; as a rule, active = well fitted inhibition curve with a large enough effect; inconclusive = small, poorly fitted or top-dose-only effect; inactive = flat fitted curve, though single readings scatter. Where a SMILES comes first, the peptide text is derived from it. [ ]: non-standard residue; d: D form. pGlu = O=C1CC[C@@H](C(=O)O)N1

What follows are molecules tested on KB-3-1 (assay: Cytotoxic Profiling of Annotated Libraries Using Quantitative High-Throughput Screening (AID 1296008; note: nearly all actives have a fitted effect of over 60% in size)). Settings: Five cell lines viability, CellTiter-Glo ATP luminescence, 48-72 h; max response: active compounds read low.
How it was run: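 Cells exposed to compounds for 48 or 72 hr at 37 degrees Celsius. Viability read as ATP-coupled luminescence with CellTiter-Glo after 10 min at room temperature.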
% is set by controls: 0 for no effect and ±100 for the full control effect.

SMILES	max response [%]
F[Si-2](F)(F)(F)(F)F	6.45
Oc1cccc(O)c1O	0.0163
C=C1CC[C@H](O)CC1=C/C=C1\CCC[C@]2(C)[C@@H]([C@H](C)CCCC(C)(C)O)CC[C@@H]12	5.57
c1ccc2cc(C3=NCCN3)ccc2c1	-9.97
CCCCC[C@H](O)/C=C/[C@@H]1[C@H]2C/C(=C/CCCC(=O)O)O[C@H]2C[C@H]1O	11.9
COC(=O)CC[C@H](N)C(=O)O	0.526
CC[C@H](C)[C@H](NC(=O)[C@H](Cc1ccccc1)NC(=O)[C@H](C)NC(=O)[C@H](CC(=O)O)NC(=O)[C@H](CCCCN)NC(=O)[C@H](CO)NC(=O)[C@@H]1CCCN1C(=O)[C@@H]1CCC(=O)N1)C(=O)NCC(=O)N[C@@H](CC(C)C)C(=O)N[C@@H](CCSC)C(N)=O ([pGlu]PSKDAFIGLM-NH2)	17.8
[O]=[Bi][O][Bi]=[O]	-13.6
C=Cc1ccc(S(=O)(=O)O)cc1	36.9
CN(Cc1ccccc1)Cc1ccccc1	19.7
O.O.O.O.O.O.O.O=S(=O)([O-])[O-].[Co+2]	-0.614
CC[C@@]1([C@@H]2O[C@@H]([C@H]3O[C@@](O)(CO)[C@H](C)C[C@@H]3C)C[C@@H]2C)CC[C@H]([C@]2(C)CC[C@]3(C[C@H](O)[C@@H](C)[C@@H]([C@@H](C)[C@@H](OC)[C@H](C)C(=O)O)O3)O2)O1 (stereo in doubt)	-18.2
